In the library only some 0.34% were active in any assay of this set; here they are far more common.
Vif-APOBEC3G blk = Vif-A3G binding inhibition. 410,000 tested, 0.076% active. HeLa A3G-eYFP + Vif (tagged APOBEC3G with the HIV-1 protein that degrades it), YFP fluorescence, overnight. Potency, µM (highest dose often 46.1 µM), inactives show at the highest dose activity, negative = active, most hits filed as inhibitors. AID 602310; also: % is scaled to controls: 0 for no effect and ±100 for the full control effect; nearly all actives have a fitted effect of over 60% in size
Target sequence (Q9HC16 whole entry, looked up): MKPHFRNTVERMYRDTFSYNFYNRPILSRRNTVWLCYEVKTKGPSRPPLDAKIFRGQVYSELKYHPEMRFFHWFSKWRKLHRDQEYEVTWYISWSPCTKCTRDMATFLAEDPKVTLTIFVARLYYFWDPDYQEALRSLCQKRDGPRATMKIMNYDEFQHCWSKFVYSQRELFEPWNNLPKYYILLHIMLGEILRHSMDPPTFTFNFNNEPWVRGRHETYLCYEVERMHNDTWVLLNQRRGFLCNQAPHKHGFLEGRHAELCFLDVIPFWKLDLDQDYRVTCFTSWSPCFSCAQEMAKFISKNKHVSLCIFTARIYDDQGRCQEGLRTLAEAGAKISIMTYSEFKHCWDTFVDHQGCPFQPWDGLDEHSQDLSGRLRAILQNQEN
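Read-out is eYFP fluorescence (Ex 488/Em 500-530) from Vif-expressing HeLa A3G-eYFP cells; more signal means A3G escaped Vif-mediated degradation. Cells plated overnight, compound pinned in, incubated overnight at 37 deg C.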
Epigenetic derep = derepresses silenced GFP reporter in murine cells; murine LDR cells, GFP reporter derepression, 30 h; Potency, µM (titrated, usually from 53.9 µM), for inactives: at the top dose GFP activation, actives largely listed as activators; 280,000 tested, 0.2% active; AID 1865; also: % of control where 0% means no effect; nearly all actives have a fitted effect of over 60% in size
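Murine LDR cells carrying a silenced, genomically integrated CMV-driven GFP reporter were exposed to compound for 30 hours at 37 C. After PBS washes, GFP-positive cells (20–120 um objects) were counted by laser-scanning microplate cytometry.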
Vif-APOBEC3F blk = inhibitors of Vif-A3F interaction; HeLa A3F-eYFP + Vif (tagged APOBEC3F with the HIV-1 protein that degrades it), YFP fluorescence increase; Potency, µM (series often up to 46.1 µM), for the others: top-dose activity, negative = active; AID 602313; 390,000 tested, 0.2% active; also: % of control where 0% means no effect; nearly all actives have a fitted effect of over 65% in size
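HeLa cells stably expressing Vif plus C-terminally eYFP-tagged A3F were seeded, incubated overnight at 37 deg C, dosed with compound, incubated overnight again at 37 deg C. Yellow fluorescence (Ex 488/Em 500-530) reported blocked Vif-mediated A3F-eYFP degradation.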
The depositor's hits bear a star; ? = inconclusive; / = no result given. Calls follow the shape of the dose curve; as a rule, active = well fitted curve in the direction sought with a large enough effect; inconclusive = small, poorly fitted or top-dose-only effect, or another doubt; inactive = no such curve, though single readings can be large; an effect the other way counts as inactive or inconclusive. Potency is read from the fitted curve at half-maximal effect.

SMILES	Vif-APOBEC3G blk	Epigenetic derep	Vif-APOBEC3F blk
O=C1C(=Cc2ccccc2[N+](=O)[O-])Cc2ccccc21	?	/	13µM*
Cc1ccc(CNC(=O)Cn2cc(C(=O)c3ccc(F)cc3)c(=O)c3ccc(C)nc32)cc1	-2%	-1%	-26%
CC(C)CC(NC(=O)OCc1ccccc1)C(=O)NC(Cc1c[nH]c2ccccc12)C(=O)O (stereo not given)	-1%	/	/
CCN1CCc2c(sc(NC(=O)c3ccc(S(=O)(=O)N(C)C4CCCCC4)cc3)c2C(N)=O)C1	?	6%	?
O=C(Nc1ccccc1-c1nc2ccccc2[nH]1)c1ccc(S(=O)(=O)N2CCCCC2)cc1	2%	-2%	-3%
Cc1noc(C)c1CSc1nc2[nH]ncc2c(=O)n1-c1ccccc1	-31%	0%	-16%
CCc1nn(CC(=O)N(CC)Cc2ccccc2)c(=O)c2cc3occc3n12	0%	-4%	2%
Cc1cccc(NC(=O)CCNS(=O)(=O)c2ccc3c(c2)CCCC(=O)N3)c1C	2%	-1%	3%
Cc1cc(C(=O)Nc2c(F)cc(F)cc2Br)cs1	0%	/	1%
O=C(CCCCn1c(=O)c2ccccc2n(CC(=O)Nc2ccccc2)c1=O)NCc1ccccc1Cl	0%	0%	0%
O=S(=O)(c1cccc(Cl)c1)c1nnn2c1nc(NC1CCCC1)c1sccc12	-2%	8%	-1%
Cc1ccc(NC(=O)Cn2c(O)c(N=NC(=O)c3ccncc3)c3ccccc32)cc1	0%	3%	4µM*
COC(=O)c1c(NC(=O)c2ccc(S(=O)(=O)N3CC(C)OC(C)C3)cc2)sc2c1CCN(C)C2 (stereo not given)	-9%	/	?
CCOC(=O)N1CCC(Nc2nc3ccccc3n3nnnc23)CC1	-8%	2%	10µM*
Cc1ccc(Cl)cc1NC(=O)CCCN1C(=O)CCn2nc(-c3cn(C)c4ccccc34)cc21	-4%	0%	-2%
O=C(NCCOc1ccccc1)c1cccc2c1C(=O)c1ccc(Cl)cc1S2(=O)=O	0%	/	-1%
Cc1ccc(N=C2NC(=O)/C(=C/c3cccn3C)S2)cc1C	?	11%	?
CN(C)c1ccc(/C=C/c2ccc3ccccc3[n+]2C)cc1	-8%	2%	1%
Cc1sc(-c2cc3c([nH]c2=O)CC(c2ccccc2)CC3=O)nc1-c1ccc(Cl)cc1 (stereo not given)	10µM*	18µM*	13µM*
COc1cc(C=C2C(=O)c3ccccc3C2=O)cc(OC)c1OC	-10%	?	25µM*
COc1ccccc1N1CCN(Cc2cc(Br)c(O)c3ncccc23)CC1	5%	?	?
CCN1C(=O)/C(=C/C=C2/Sc3ccccc3N2CCO)SC1=S	-11%	0%	-30%
COc1ccc(C(=O)C(C)[n+]2ccc(C)c3ccccc32)cc1[N+](=O)[O-] (stereo not given)	5.6µM*	/	?
C/C(O)=C/c1nc2ccccc2[nH]c1=O	-5%	-2%	4%
COc1ccc(C(=O)NC(C)CCc2ccccc2)cc1[N+](=O)[O-] (stereo not given)	4%	/	-13%
SMILES	Vif-APOBEC3G blk	Epigenetic derep	Vif-APOBEC3F blk
COc1cc(/C=C2\SC(=S)N(CC(=O)Nc3ccccn3)C2=O)cc(OC)c1OC	-28%	0%	-20%
Cc1ccc(-c2nc3cccnc3s2)cc1NC(=O)Cc1ccccc1	-1%	-1%	1%
O=C(Nc1ccc2ccccc2c1)c1nc(S(=O)(=O)Cc2ccccc2F)ncc1Cl	-15%	/	/
C=CCN1C(=O)c2cccc3c(N4CCCCC4)ccc(c23)C1=O	?	?	7.1µM*
CCOC(=O)c1nn(-c2ccc(Cl)cc2)c(=O)c(C#N)c1C	1%	/	1%
Nc1c(C(=O)Nc2ccccc2Br)sc2nc(-c3cccs3)ccc12	-29%	8%	?
O=C1C(C2=C(O)c3ccccc3C2=O)=Nc2ccccc21	?	7.9µM*	?
Oc1cccc2c(CC(O)c3c[nH]c4ccccc34)ccnc12 (stereo not given)	-1%	/	/
CC(C)COc1ccc(C(=O)N2CCCCC2CCN2CCCCC2)cc1 (stereo not given)	4%	9%	0%
CCOC(=O)/C=c1\s/c(=C\c2sccc2C)c(=O)n1CC(=O)NCc1ccc(C)cc1	/	7.9µM*	/
Cc1cccc(N2CCN(C(=O)CN3C(=O)COc4ccc(S(=O)(=O)N5CCCCCC5)cc43)CC2)c1C	1%	-2%	2%
Cc1sc2nc(CSc3nnnn3-c3ccc(Cl)cc3)[nH]c(=O)c2c1C	-19%	1%	32µM*
O=c1c2cccc3c(N4CCOCC4)ccc(c32)c2nc3ccccc3n12	/	13µM*	/
COc1ccc(Br)cc1CNC(=O)CN1C(=O)c2cccnc2Oc2ccc(C)cc21	-5%	-1%	1%
COc1ccc(-c2cnc3c(NC=O)cc(-c4ccccc4)cn23)cc1OC	1.8µM*	/	/
Clc1ccccc1Cn1c(/C=C/c2ccco2)nc2ccccc21	10µM*	?	?
CCCCCCCCCCCCCCCCCC(=O)NCCc1ccc(O)c(O)c1	/	11µM*	/
